# Screens (PubChem)
# BLM inh – inhibitors of human Bloom syndrome helicase BLM; recombinant BLM DNA unwinding, fluorescence dequenching; Potency, µM (series often up to 56.1 µM), most hits filed as inhibitors; hit rate 0.2% among 350,000; AID 2528; note: nearly all actives have a fitted effect of over 35% in size
# WRN inhibitor – inhibitors of human WRN helicase | hit rate 0.46% among 360,000 | WRN helicase unwinding, fluorescent forked duplex, kinetic | Potency, µM (doses to about 114 µM), actives largely listed as inhibitors; note: nearly all actives have a fitted effect of over 55% in size
#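 Fluorescence dequenching readout, ex 525 nm/em 598 nm, kinetic mode: forked duplex DNA (100 nM final) with adjacent fluorophore and quencher unwound by WRN (20 nM final) with 2 mM ATP. Compound preincubation 15 min, room temperature.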
# L3MBTL1 block – L3MBTL1 (human) inhibition; AID 485360; AlphaScreen L3MBTL1–H3K9me1 peptide binding; hit rate 0.66% among 230,000; Q9Y468; Potency, µM (series often up to 57.1 µM), actives largely listed as inhibitors; note: nearly all actives have a fitted effect of over 60% in size
# Target sequence (Q9Y468 whole entry, looked up): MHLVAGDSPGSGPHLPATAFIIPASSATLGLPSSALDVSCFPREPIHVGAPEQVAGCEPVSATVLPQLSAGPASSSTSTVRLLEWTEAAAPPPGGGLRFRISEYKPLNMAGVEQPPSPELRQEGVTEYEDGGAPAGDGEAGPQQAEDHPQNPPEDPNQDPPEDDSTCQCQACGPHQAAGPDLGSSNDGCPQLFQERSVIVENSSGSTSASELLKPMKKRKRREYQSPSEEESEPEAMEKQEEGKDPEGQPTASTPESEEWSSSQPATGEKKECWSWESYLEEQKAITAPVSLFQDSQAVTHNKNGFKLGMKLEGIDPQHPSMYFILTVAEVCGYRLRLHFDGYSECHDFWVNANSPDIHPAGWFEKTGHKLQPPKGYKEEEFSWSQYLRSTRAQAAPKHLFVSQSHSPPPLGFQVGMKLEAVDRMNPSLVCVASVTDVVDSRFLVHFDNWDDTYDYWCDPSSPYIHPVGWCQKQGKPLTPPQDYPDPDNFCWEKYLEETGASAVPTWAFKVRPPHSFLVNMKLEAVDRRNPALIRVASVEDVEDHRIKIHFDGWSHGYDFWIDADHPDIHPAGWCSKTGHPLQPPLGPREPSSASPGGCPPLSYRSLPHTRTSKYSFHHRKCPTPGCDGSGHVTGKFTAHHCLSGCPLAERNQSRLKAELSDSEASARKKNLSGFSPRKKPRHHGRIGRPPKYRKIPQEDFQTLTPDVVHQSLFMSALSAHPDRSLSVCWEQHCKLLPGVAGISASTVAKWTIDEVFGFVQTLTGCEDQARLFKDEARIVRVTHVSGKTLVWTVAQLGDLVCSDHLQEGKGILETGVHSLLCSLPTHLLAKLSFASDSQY
#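 AlphaScreen assay: L3MBTL1 (50 nM final) was preincubated 30 min at room temperature with biotinylated H3(1-15)K9me1 peptide (75 nM final), then 30 min with library compounds; streptavidin donor and nickel chelate acceptor beads (10 ug/mL final) added, 30 min dark.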
# APE1 inh – blocks human APE1 abasic DNA cleavage. hit rate 0.35% among 350,000. recombinant APE1, TAMRA/BHQ-2 abasic DNA cleavage fluorescence. P27695. Potency, µM (top dose mostly 65.8 µM), usual class: inhibitors. AID 2517; note: nearly all actives have a fitted effect of over 55% in size
#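 APE1 at 0.75 nM preincubated 15 min at room temperature with compound. Reaction then started with 50 nM double-stranded THF-abasic substrate labelled with TAMRA/BHQ-2, and 525/598 nm fluorescence read kinetically. Activity taken as third-minus-first read difference, normalized to DMSO and NSC13755 controls.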
# FEN1 inhibitor – blocks human flap endonuclease 1; hit rate 0.35% among 390,000; AID 588795; P39748; Recombinant FEN1 flap cleavage, fluorescence, 15 min; Potency, µM (top dose mostly 114 µM), most hits filed as inhibitors; note: nearly all actives have a fitted effect of over 65% in size
#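 FEN1 at 10 nM preincubated with compounds 15 min at room temperature, then flap DNA substrate added at 50 nM final. Signal read at 0 and 15 min; concentration-response fitted with four-parameter Hill equation.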
# RECQ1 helicase – blocks DNA unwinding by human RECQ1; RECQ1 DNA unwinding, red fluorescence kinetic read; P46063; Potency, µM (series often up to 57.3 µM), most hits filed as inhibitors; AID 2549; hit rate 0.54% among 240,000; note: nearly all actives have a fitted effect of over 30% in size
#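 50 nM RECQ1T1 preincubated 15 min with compound in Tris pH 8.0 buffer with MgCl2, DTT, Tween-20 and 2.5 ug/ml poly(dI-dC); started with 200 nM TAMRA/BHQ-2 forked duplex and 2 mM ATP. Unwinding read as fluorescence (525/598 nm), two reads 2 h apart.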
# A number is an active result; i = inactive; ? = inconclusive; nt = no result shown; [ ] = dose if it differs, or a comment. Sampled rows, rich in hits. Any-hit rate of the full collection: about 1%. Calls come from the whole dose curve; as a rule, active = well fitted curve in the direction sought with a large enough effect; inconclusive = small, poorly fitted or top-dose-only effect, or another doubt; inactive = no such curve, though single readings can be large; an effect the other way counts as inactive or inconclusive.
SMILES,BLM inh,WRN inhibitor,L3MBTL1 block,APE1 inh,FEN1 inhibitor,RECQ1 helicase
O=C(Nc1cccc(C(=O)Nc2ccccc2C(=O)O)c1)c1cccc(Cl)c1,nt,i,nt,nt,i,nt
O=C1CC(c2ccco2)CC(O)=C1C=Nc1ccccc1-c1ccccc1 (stereo not given),i,i,nt,i,i,i
O=C1C=C(O)c2cccc3cccc1c23,i,i,i[2.29 µM],i,2µM,nt
COc1ccc(NC(=O)CN(C)C(=O)c2cccc(-n3cccc3)c2)cc1,nt,45µM,10µM,2.4µM,i,nt
CC(/C=C1\SC(=S)N(CCC(=O)Nc2cccc(C(=O)O)c2)C1=O)=C\c1ccccc1,i,79µM,nt,i,i,nt
NNC(=S)Nc1cccc(-c2n[nH]c(=S)o2)c1,i,i[11.6 µM],nt,i,50.1µM,i
CC(=O)Nc1ccc(NC2=C(Cl)C(=O)c3ccccc3C2=O)cc1,i,i[11.6 µM],?,i,i,i
Cc1ccc(S(=O)(=O)N2CC=C(c3c(C)n(C)c4ccccc34)CC2)cc1,i,79µM,i,i,i,i
COc1ccc(Cn2c3nc4ccccc4nc3c3c(=O)n(Cc4ccco4)c(C)nc32)cc1,?,nt,nt,?,nt,3.5µM
Cc1cccc(C)c1NC(=O)CN(C)C(=O)c1cccc(-n2cccc2)c1,nt,71µM,28µM,?,i,nt
OC[C@H]1O[C@@H](O[C@@H]2OC=C[C@H]3[C@H](O)[C@@H]4O[C@]4(CO)[C@@H]23)[C@H](O)[C@@H](O)[C@@H]1O,i,nt,nt,i,nt,i
CCc1cccc(NC(=O)CN2C(=O)COc3ccc(S(=O)(=O)N4CCC(C)CC4)cc32)c1,i,nt,nt,nt,i,nt
O=C(Nc1c(C(=O)N2CCN(c3ccccc3)CC2)oc2ccccc12)c1ccco1,i,nt,nt,nt,i,nt
O=C1c2ccccc2C(=O)C12OC2c1cccc2ccccc12 (stereo not given),18µM,i,14µM,i,i,i
CN(C)c1ccc(C(c2ccc(N(C)C)cc2)c2ccc([N+](=O)[O-])cc2)cc1,i,i,28µM,i,i,i
CCCC[n+]1c(C)ccc2ccccc21,nt,nt,nt,nt,i,nt
Nc1c(N=Nc2ccc([N+](=O)[O-])cc2)c(S(=O)(=O)O)cc2cc(S(=O)(=O)O)c(/C=C/c3ccccc3)c(O)c12,nt,nt,nt,nt,11µM,nt
CN(C)c1ccc(NC(=S)c2ccccn2)cc1,i,i,32µM,i,i,i
COc1cccc(C#CC2=CC(=O)C[C@H](c3ccc(F)cc3)C2)c1,nt,i,nt,nt,nt,nt
CCOC(=O)CSC1=NC(=O)/C(=C/c2ccc(OC)cc2)S1,i,50µM,i,i,i,i
O=C1OC(c2ccccc2)(c2cc(Br)c(O)c(Br)c2)c2ccccc21 (stereo not given),nt,i,nt,nt,i,nt
O=C(COC(=O)c1c2c(nc3ccccc13)/C(=C\c1ccco1)CC2)NC1CCCC1,nt,45µM,nt,nt,?,nt
O=c1c2c([N+](=O)[O-])cc([N+](=O)[O-])cc2sn1-c1ccc(Br)cc1,i,79µM,i,i,i,i
C=C(CN(C)C)C(=O)c1ccc(C)cc1C,nt,18µM,nt,nt,i,nt
CCC1CN(C(=O)N2CCC(C(=O)N(C)Cc3ccccc3)CC2)c2ccccc2O1 (stereo not given),i,nt,nt,nt,i,nt
SMILES,BLM inh,WRN inhibitor,L3MBTL1 block,APE1 inh,FEN1 inhibitor,RECQ1 helicase
COc1cc2c(NC3CCN(C)CC3)nc(N3CCCN(C)CC3)nc2cc1OCCCCN(C)C,nt,nt,nt,nt,28µM,nt
Cc1[nH]n(-c2ccccc2)c(=O)c1N=Nc1c(O)cc(S(=O)(=O)N(C)C)c2ccccc12,nt,i,7.9µM,i,i,nt
CCC(=O)N1CCc2cc(Br)cc(S(=O)(=O)CCC(=O)N3CCN(c4cccc(C(F)(F)F)c4)CC3)c21,i,nt,nt,nt,?,nt
S=C(Nc1ccccc1)Nc1nc2ccccc2n1CCOc1ccccc1,i,i,10µM,i,i,i
O=C(Nc1ccc(F)cc1)C(c1cccc(F)c1)N1CCN(c2ccncc2)CC1 (stereo not given),nt,i,nt,nt,nt,nt
COc1ccc(C(=O)c2ccc(O)cc2)c(O)c1O,i,nt,nt,?,nt,14.1µM
CSc1nc(=S)c2[nH]c(=S)[nH]c2[nH]1,i,50µM,i,i,i,i
CC(=C\c1ccccc1)/C=C1/SC(=S)N(CCCC(=O)O)C1=O,i,50µM,nt,i,?,nt
Cc1ccc(S(=O)(=O)N2[C@@H](c3cccc(Cl)c3)C(C(=O)O)=CC[C@H]2c2cccs2)cc1,nt,i,i,i,i,nt
CCNc1cc(O)ccc1C,nt,i,i,i,i,28µM
C=CCN1C(=O)CSC1=Nc1ccc(C(=O)O)cc1,i,i,i,i,i,nt
CC(=O)[C@@H]1[C@H]2[C@H](C(=O)[C@H]3OC[C@@H]2O3)[C@H]2C=Cc3ccccc3N21,i,nt,nt,i,nt,32µM
FC(F)Oc1ccc(C2=Nn3c(nnc3-c3ccccc3C(F)(F)F)SC2)cc1OCC1CC1,nt,nt,nt,i,nt,nt
COc1ccc(Nc2nc(-c3ccc(C)cc3)nc3ccccc23)c(OC)c1,i,nt,nt,nt,i,nt
O=C(Cn1nnc(-c2cc(C(F)(F)F)cc(C(F)(F)F)c2)n1)NNC(=S)Nc1ccc(Cl)cc1,17.8µM,i,i,i,i,i
Cc1cccc(N2CCN(C(=O)Cn3c(=O)[nH]c4ccsc4c3=O)CC2C)c1 (stereo not given),i,i,nt,i,i,i
CC(=Cc1ccccc1)C=C1SC(=S)N(CCCC(=O)Nc2ccc(C(=O)O)cc2)C1=O,nt,i,nt,nt,nt,nt
COc1ccc(/C=N/Nc2cc(C)nc3ccccc23)cc1,i,?,i,i,40µM,nt
COc1cc(C(=O)Oc2ccccc2/C=N/NC(=O)c2ccc(Cl)cc2)cc(OC)c1OC,i,i,i,i,i,22µM
CC(C)N1CCc2c(sc(NC(=O)c3nc4ccccc4s3)c2C(N)=O)C1,i,i,i,i,i,i
CC1CCC2(CC1)NC(=O)N(CC(=O)Nc1ccc(F)cc1)C2=O (stereo not given),nt,i,i,i,i,nt
COc1cccc(S(=O)(=O)N(C)C[C@@H]2OCc3cnnn3CCCC(=O)N([C@@H](C)CO)C[C@H]2C)c1,nt,i,nt,nt,nt,nt
O=C(CSc1nnc(SCc2ccccc2)s1)N/N=C/C=C/c1ccco1,25µM,40µM,28µM,13µM,?,22µM
Cc1ccc(-c2cc(C(F)(F)F)c(C#N)c(=O)[nH]2)cc1,i,?,i,i,i,i
[C-]#[N+][C@H](O[C@@H]1O[C@H](CO)[C@@H](O)[C@H](O)[C@H]1O)c1ccccc1,nt,i,nt,nt,i,nt
CCCCOc1ccc(S(=O)(=O)NC(=O)C2(C)CCN2C(=O)CCc2ccccc2)cc1 (stereo not given),nt,i,nt,nt,nt,nt
COC(=O)c1nc(N)sc1-c1ccc(Cl)c(Cl)c1,i,i,nt,i,i,i
N#Cc1cnn(-c2nc(SCc3ccccc3)nc3sc4c(c23)CCCC4)c1N,i,i,i,i,i,7.9µM
O=C(COc1ccccc1C(=O)OCC(=O)N1CCOCC1)Nc1ccc(Br)cc1,nt,nt,nt,nt,i,nt
